Assay results: PubChem BioAssay AID1159580 (chemical genetic matrix, 2015)
The campaign covered roughly 5,500 compounds. About 2,000 (36%) were called active. Not shown: some 18% with an inconclusive outcome. Cut-off read from the data, not from the text of the source: active = normalized growth mostly below about 0.91 (no sharp cut-off); inconclusive = no clear call, values can overlap the other calls; inactive = mostly above about 0.92. This is one part of the list.

Experiment: chemical genetic growth profiling, strain panel (AID 1159580);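 note: tested at 20 µM; growth read once vehicle control cultures reached saturation at 30 °C; 1 = growth at the plate median or of vehicle wells; lower values mean less growth of the strain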
Conditions: growth OD

Measured: normalized growth

NC(C(=O)O)C(O)C(=O)O (stereo not drawn)
active: S. cerevisiae deletion strains, locus YOL012C, strain htz1 1.88 [resistant]
inactive: S. cerevisiae deletion strains, locus YJR066W, strain TOR1, active compounds read low 0.994 | S. cerevisiae deletion strains, locus YJR075W, strain HOC1, active compounds read low 1.01 | S. cerevisiae deletion strains, locus YKL009W, strain mrt4, active compounds read low 1.02 | S. cerevisiae deletion strains, locus YKL068W, active compounds read low 1.01 | S. cerevisiae deletion strains, locus YKL085W, strain MDH1 (second series), active compounds read low 0.999 | S. cerevisiae deletion strains, locus YKL085W, strain MDH1, active compounds read low 0.999 | S. cerevisiae deletion strains, locus YKL160W, strain elf1, active compounds read low 0.974 | S. cerevisiae deletion strains, locus YKR001C, strain vps1, active compounds read low 1.02 | S. cerevisiae deletion strains, locus YKR026C, strain gcn3, active compounds read low 0.997 | S. cerevisiae deletion strains, locus YKR091W, strain srl3, active compounds read low 0.984 | S. cerevisiae deletion strains, locus YLL001W, strain dnm1, active compounds read low 0.987 | S. cerevisiae deletion strains, locus YLL026W, active compounds read low 0.996 | S. cerevisiae deletion strains, locus YLL041C, strain sdh2, active compounds read low 0.978 | S. cerevisiae deletion strains, locus YLR027C, strain aat2, active compounds read low 0.998 | S. cerevisiae deletion strains, locus YLR039C, strain RIC1, active compounds read low 1.02 | S. cerevisiae deletion strains, locus YLR058C, strain SHM2, active compounds read low 1.01 | S. cerevisiae deletion strains, locus YLR102C, strain apc9, active compounds read low 1.04 | S. cerevisiae deletion strains, locus YLR113W, strain HOG1, active compounds read low 1.07 | S. cerevisiae deletion strains, locus YLR221C, strain rsa3, active compounds read low 1.05 | S. cerevisiae deletion strains, locus YLR258W, strain gsy2, active compounds read low 0.995 | S. cerevisiae deletion strains, locus YLR262C, strain YPT6 (second series), active compounds read low 0.973 | S. cerevisiae deletion strains, locus YLR262C, strain YPT6, active compounds read low 1.02 | S. cerevisiae deletion strains, locus YLR268W, strain sec22, active compounds read low 1.07 | S. cerevisiae deletion strains, locus YLR320W, strain mms22, active compounds read low 1.04 | S. cerevisiae deletion strains, locus YLR330W, strain CHS5, active compounds read low 1.01 | S. cerevisiae deletion strains, locus YLR342W, strain FKS1 (second series), active compounds read low 1 | S. cerevisiae deletion strains, locus YLR342W, strain FKS1, active compounds read low 0.999 | S. cerevisiae deletion strains, locus YLR357W, strain rsc2, active compounds read low 0.982 | S. cerevisiae deletion strains, locus YLR370C, strain arc18, active compounds read low 0.988 | S. cerevisiae deletion strains, locus YLR371W, strain rom2, active compounds read low 1.02 | S. cerevisiae deletion strains, locus YLR384C, strain iki3, active compounds read low 0.981 | S. cerevisiae deletion strains, locus YLR418C, strain cdc73, active compounds read low 1.03 | S. cerevisiae deletion strains, locus YML016C, strain PPZ1, active compounds read low 1.01 | S. cerevisiae deletion strains, locus YML032C, strain rad52, active compounds read low 1.02 | S. cerevisiae deletion strains, locus YML120C, strain ndi1, active compounds read low 0.96 | S. cerevisiae deletion strains, locus YML124C, strain tub3, active compounds read low 1.02 | S. cerevisiae deletion strains, locus YMR058W, strain fet3, active compounds read low 0.99 | S. cerevisiae deletion strains, locus YMR078C, strain ctf18, active compounds read low 1.04 | S. cerevisiae deletion strains, locus YMR125W, strain sto1, active compounds read low 0.95 | S. cerevisiae deletion strains, locus YMR129W, active compounds read low 1 | S. cerevisiae deletion strains, locus YMR205C, strain PFK2, active compounds read low 0.966 | S. cerevisiae deletion strains, locus YMR223W, strain ubp8, active compounds read low 1.03 | S. cerevisiae deletion strains, locus YMR231W, strain pep5, active compounds read low 0.993 | S. cerevisiae deletion strains, locus YMR307W, strain GAS1, active compounds read low 1.08 | S. cerevisiae deletion strains, locus YNL067W, strain RPL9B, active compounds read low 1.01 | S. cerevisiae deletion strains, locus YNL071W, strain lat1, active compounds read low 0.982 | S. cerevisiae deletion strains, locus YNL153C, strain GIM3, active compounds read low 1.01 | S. cerevisiae deletion strains, locus YNL183C, strain NPR1, active compounds read low 0.982 | S. cerevisiae deletion strains, locus YNL209W, strain ssb2, active compounds read low 0.982 | S. cerevisiae deletion strains, locus YNL233W, strain BNI4, active compounds read low 1.01 | S. cerevisiae deletion strains, locus YNL248C, strain rpa49, active compounds read low 0.94 | S. cerevisiae deletion strains, locus YNL250W, strain rad50, active compounds read low 1.05 | S. cerevisiae deletion strains, locus YNL271C, strain bni1, active compounds read low 1.03 | S. cerevisiae deletion strains, locus YNL298W, strain CLA4, active compounds read low 1.05 | S. cerevisiae deletion strains, locus YNL307C, strain MCK1, active compounds read low 1.03 | S. cerevisiae deletion strains, locus YNL322C, strain KRE1 (second series), active compounds read low 0.98 | S. cerevisiae deletion strains, locus YNR049C, strain mso1, active compounds read low 0.981 | S. cerevisiae deletion strains, locus YNR052C, strain pop2, active compounds read low 1.04 | S. cerevisiae deletion strains, locus YOL147C, strain pex11, active compounds read low 1.02 | S. cerevisiae deletion strains, locus YOR001W, strain rrp6, active compounds read low 1.01 | S. cerevisiae deletion strains, locus YOR061W, strain CKA2, active compounds read low 1.01 | S. cerevisiae deletion strains, locus YOR069W, strain VPS5, active compounds read low 1 | S. cerevisiae deletion strains, locus YOR070C, strain gyp1, active compounds read low 1.03 | S. cerevisiae deletion strains, locus YOR080W, strain dia2, active compounds read low 0.996 | S. cerevisiae deletion strains, locus YOR083W, strain WHI5, active compounds read low 0.979 | S. cerevisiae deletion strains, locus YOR106W, strain vam3, active compounds read low 0.956 | S. cerevisiae deletion strains, locus YOR136W, strain idh2, active compounds read low 1.03 | S. cerevisiae deletion strains, locus YOR144C, strain elg1, active compounds read low 1.02 | S. cerevisiae deletion strains, locus YOR184W, strain ser1, active compounds read low 1.03 | S. cerevisiae deletion strains, locus YOR231W, strain MKK1, active compounds read low 1.09 | S. cerevisiae deletion strains, locus YOR265W, strain rbl2, active compounds read low 0.987 | S. cerevisiae deletion strains, locus YOR270C, strain vph1, active compounds read low 1.01 | S. cerevisiae deletion strains, locus YOR290C, strain snf2, active compounds read low 0.926 | S. cerevisiae deletion strains, locus YOR316C, strain cot1, active compounds read low 1.02 | S. cerevisiae deletion strains, locus YPL051W, strain arl3, active compounds read low 1 | S. cerevisiae deletion strains, locus YPL055C, strain LGE1, active compounds read low 1.03 | S. cerevisiae deletion strains, locus YPL078C, strain atp4, active compounds read low 0.949 | S. cerevisiae deletion strains, locus YPL106C, strain sse1, active compounds read low 0.954 | S. cerevisiae deletion strains, locus YPL240C, strain hsp82, active compounds read low 0.996 | S. cerevisiae deletion strains, locus YPL241C, strain CIN2, active compounds read low 1 | S. cerevisiae deletion strains, locus YPL256C, strain CLN2, active compounds read low 1.03 | S. cerevisiae deletion strains, locus YPR119W, strain clb2, active compounds read low 1.02 | S. cerevisiae deletion strains, locus YPR141C, strain kar3, active compounds read low 1.02 | S. cerevisiae deletion strains, locus YPR163C, strain tif3, active compounds read low 1.03 | S. cerevisiae deletion strains, locus YPR167C, strain met16, active compounds read low 1.02 | S. cerevisiae deletion strains, strain wtn01, active compounds read low 1.03 | S. cerevisiae strains, strain wild type, active compounds read low 1.01
